# Test results reported in PubChem BioAssay (NCATS).
# “And” between values parts separate entries of the source, which are not always exact repeats. Equal values may be shown once. Results filed as inconclusive are left out. Where a call stands in place of a potency, no number is given. Values without a mark were called inactive. The source made the active and inactive calls. Unless noted, the call rests on the fitted dose curve; in most records, active means well fitted curve in the direction sought with a large enough effect; inconclusive means small, poorly fitted or top-dose-only effect, or another doubt; inactive means no such curve, though single readings can be large; an effect the other way counts as inactive or inconclusive.
# Tests used:
# [1] = target: Cellular tumor antigen p53 (Homo sapiens) (UniProt P04637); test: Primary qHTS for small molecule compounds that upregulate eGFP-tagged delta133p53alpha (in N-terminal) cells. (AID 2060322); conditions: NCI-H358 eGFP-delta133p53alpha fluorescence, 24 h; activation: active compounds read high; further: nearly all actives have a fitted effect of over 75% in size; further: potency means the concentration at half of the fitted maximal effect
# Method in brief: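 NCI-H358 cells pre-induced 24 h with 10 ng/ml doxycycline to express N-terminal eGFP-delta133p53alpha, then dosed 24 h at 37C without doxycycline; fixed, Hoechst-stained, GFP intensity by laser scanning cytometry, normalized to DMSO (0%) and 57.5 uM 5-azacytidine (100%).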
# [2] = target: Cellular tumor antigen p53 (Homo sapiens) (UniProt P04637); test: Primary qHTS for small molecule compounds that upregulate eGFP-tagged delta133p53alpha (in C-terminal) cells. (AID 2060324); conditions: NCI-H358 delta133p53alpha-eGFP (C-terminal tag), GFP fluorescence imaging, 24 h; series mostly up to 57.5 µM; further: potency means the concentration at half of the fitted maximal effect
# Method in brief: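 C-terminal eGFP-tagged delta133p53alpha NCI-H358 line; dox-induced (100 ng/ml, 24 h) then plated without dox; compounds pinned in titration, 24 h 37 °C/5% CO2; PFA fix, Hoechst nuclei; GFP by LSC.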
# [3] = BET inhibitor-based combinations targeting novel dependencies in MECOM-rearranged (r) AML: OCI-AML3 cell line (AID 2202232); conditions: CellTiter-Glo luminescence, 48 h; Potency: OCI-AML3 viability; series mostly up to 46 µM; further: nearly all actives have a fitted effect of over 35% in size; further: potency means the concentration at half of the fitted maximal effect
# Method in brief: (§1)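 Here, 11-point titrations of each agent were applied to 500 seeded cells and incubated 48 hr; CellTiter-Glo signal, scaled against DMSO and empty wells, was integrated as AUC, then Z-scored within the individual line.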
# [4] = BET inhibitor-based combinations targeting novel dependencies in MECOM-rearranged (r) AML: MV-4-11 cell line (AID 2202233); conditions: MV-4-11 AML viability, CellTiter-Glo luminescence, 48 h; series mostly up to 46 µM; further: nearly all actives have a fitted effect of over 45% in size; further: potency means the concentration at half of the fitted maximal effect
# Method in brief: (§2)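 Normalized to DMSO and empty-well controls, the luminescence data from CellTiter-Glo after 48 hr drug exposure were fitted across 11 concentrations. Reported metrics are area under the dose-response curve and its Z-transformed form.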
# [5] = BET inhibitor-based combinations targeting novel dependencies in MECOM-rearranged (r) AML: UCSD-AML1 cell line (AID 2202235); conditions: UCSD-AML1 AML cells viability, CellTiter-Glo, 48 h; series mostly up to 46 µM; further: nearly all actives have a fitted effect of over 40% in size; further: potency means the concentration at half of the fitted maximal effect
# Method in brief: as §2
# [6] = target: Aldehyde dehydrogenase, mitochondrial (Homo sapiens) (UniProt P05091); test: qHTS for Inhibitors of the Aldehyde Dehydrogenase Family (ALDH2) Validation screens (AID 2061302; active means well fitted inhibition curve with a large enough effect; title and protocol of this record describe different tests); conditions: ALDH inhibition qHTS; series mostly up to 42.6 µM
# [7] = BET inhibitor-based combinations targeting novel dependencies in MECOM-rearranged (r) AML: HNT-34 cell line (AID 2202234); conditions: HNT-34 AML viability, CellTiter-Glo luminescence, 48 h; series mostly up to 46 µM; further: nearly all actives have a fitted effect of over 35% in size; further: potency means the concentration at half of the fitted maximal effect
# Method in brief: as §2
# [8] = BET inhibitor-based combinations targeting novel dependencies in MECOM-rearranged (r) AML: AML-194 cell line (AID 2202237; further: nearly all actives have a fitted effect of over 40% in size); conditions: AML-194 (MECOM-r AML) viability, CellTiter-Glo, 48 h; series mostly up to 46 µM
# Method in brief: as §1
# [9] = target: Retinaldehyde dehydrogenase 3 (Homo sapiens) (UniProt P47895); test: qHTS for Inhibitors of the Aldehyde Dehydrogenase Family (ALDH1A3) Primary screen (AID 2061315); conditions: ALDH inhibition qHTS; series mostly up to 56 µM
# [10] = BET inhibitor-based combinations targeting novel dependencies in MECOM-rearranged (r) AML: SET-2 cell line (AID 2202231); conditions: SET-2 AML cells viability, CellTiter-Glo luminescence, 48 h; viability: active compounds read low, concentration not given here; further: nearly all actives have a fitted effect of over 35% in size; further: potency means the concentration at half of the fitted maximal effect
# Method in brief: as §1
# [11] = BET inhibitor-based combinations targeting novel dependencies in MECOM-rearranged (r) AML: AML-191 cell line (AID 2202236; further: nearly all actives have a fitted effect of over 35% in size; further: potency means the concentration at half of the fitted maximal effect); conditions: AML-191 viability, CellTiter-Glo luminescence, 48 h; series mostly up to 46 µM
# Method in brief: as §1
# [12] = target: Aldehyde dehydrogenase, mitochondrial (Homo sapiens) (UniProt P05091); test: qHTS for Inhibitors of the Aldehyde Dehydrogenase Family (ALDH2) Primary screen (AID 2061308); conditions: ALDH2 enzyme inhibition qHTS, 1536-well; series mostly up to 56 µM; further: nearly all actives have a fitted effect of over 55% in size
# [13] = target: Retinaldehyde dehydrogenase 3 (Homo sapiens) (UniProt P47895); test: qHTS for Inhibitors of the Aldehyde Dehydrogenase Family (ALDH1A3) Validation screen (AID 2061312); conditions: ALDH1A3 enzyme inhibition qHTS validation, fluorescence; series mostly up to 84.7 µM; further: nearly all actives have a fitted effect of over 45% in size; further: potency means the concentration at half of the fitted maximal effect
# [14] = target: Aldehyde dehydrogenase, mitochondrial (Homo sapiens) (UniProt P05091); test: qHTS for Inhibitors of the Aldehyde Dehydrogenase Family (ALDH2) Confirmatory screens (AID 2061303; active means well fitted inhibition curve with a large enough effect; title and protocol of this record describe different tests; further: nearly all actives have a fitted effect of over 45% in size); conditions: ALDH inhibition qHTS; series mostly up to 45.4 µM
# [15] = target: Retinaldehyde dehydrogenase 3 (Homo sapiens) (UniProt P47895); test: qHTS for Inhibitors of the Aldehyde Dehydrogenase Family (ALDH1A3) Confirmatory screens (AID 2061311); conditions: ALDH inhibition qHTS; series mostly up to 46 µM; further: nearly all actives have a fitted effect of over 60% in size; further: potency means the concentration at half of the fitted maximal effect
# [16] = target: Retinal dehydrogenase 2 (Homo sapiens) (UniProt O94788); test: qHTS for Inhibitors of the Aldehyde Dehydrogenase Family (ALDH1A2) Confirmation screens (AID 2061314); conditions: ALDH1A2 enzyme inhibition qHTS confirmation; series mostly up to 45.9 µM; further: nearly all actives have a fitted effect of over 65% in size; further: potency means the concentration at half of the fitted maximal effect
# [17] = target: Aldehyde dehydrogenase 1A1 (Homo sapiens) (UniProt P00352); test: qHTS for Inhibitors of the Aldehyde Dehydrogenase Family (ALDH1A1) Confirmatory screens (AID 2061316); conditions: ALDH inhibition qHTS; series mostly up to 47.3 µM; further: nearly all actives have a fitted effect of over 65% in size
# [18] = qHTS for Inhibitors of the Aldehyde Dehydrogenase Family (ALDH1A2, ALDH1A3, ALDH2, ALDH3A1) (AID 2061307); conditions: ALDH inhibition qHTS; series mostly up to 50.3 µM; further: nearly all actives have a fitted effect of over 50% in size
# Sequence of Cellular tumor antigen p53 (Homo sapiens) (P04637 whole entry, looked up): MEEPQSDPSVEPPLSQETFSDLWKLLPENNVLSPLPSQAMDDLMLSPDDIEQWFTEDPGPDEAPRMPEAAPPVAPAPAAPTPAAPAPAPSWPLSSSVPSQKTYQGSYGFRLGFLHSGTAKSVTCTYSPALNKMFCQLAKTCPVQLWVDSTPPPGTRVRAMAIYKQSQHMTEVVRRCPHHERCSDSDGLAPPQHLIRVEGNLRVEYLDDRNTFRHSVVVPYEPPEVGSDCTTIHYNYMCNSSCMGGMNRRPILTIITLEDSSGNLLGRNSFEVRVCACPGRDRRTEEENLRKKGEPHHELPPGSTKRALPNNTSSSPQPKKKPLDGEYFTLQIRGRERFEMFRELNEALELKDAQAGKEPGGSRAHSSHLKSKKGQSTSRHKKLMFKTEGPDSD
compound,measurement,setting,value
Oc1cc(O)cc(/C=C/c2ccc(O)c(O)c2)c1,activation,[1],11.9%
same,Potency,[2],inactive
same,Potency,[3],10.5 µM (active)
same,Potency,[4],10.5 µM (active)
same,Potency,[5],18.6 µM (active)
Cc1cc2c(cc1Cl)N(C(=O)Nc1ccc(Oc3cccnc3C)nc1)CC2,activation,[1],-71.3%
same,Potency,[6],inactive
C[C@](N)(Cc1ccc(O)c(O)c1)C(=O)O,activation,[1],3.95% and 1.83% and 6.56%
same,Potency,[2],inactive
same,Potency,[3],inactive
same,Potency,[7],inactive
same,Potency,[5],inactive
same,Potency,[8],inactive
COc1ccc(/C=C/C(=O)Nc2ccccc2C(=O)O)cc1OC,activation,[1],22.3% and 8.92%
same,Potency,[2],inactive
same,Potency,[9],inactive
same,viability,[10],104%
same,Potency,[3],inactive
same,Potency,[5],inactive
same,Potency,[11],inactive
CNS(=O)(=O)CCc1ccc2[nH]cc(C3CCN(C)CC3)c2c1,activation,[1],13.4% [middle of 4 runs]
same,Potency,[6],inactive
same,Potency,[12],inactive
same,Potency,[13],inactive
same,Potency,[9],inactive
CN(C)c1cc2c(Nc3ccc4c(cnn4Cc4ccccc4)c3)ncnc2cn1,activation,[1],-35.7%
same,Potency,[6],inactive
same,Potency,[14],inactive
same,Potency,[12],inactive
same,Potency,[15],10 µM (active)
same,Potency,[13],inactive
same,Potency,[16],0.283 µM (active)
same,Potency,[9],inactive
same,Potency,[17],inactive
OCc1ccc(-c2nn(Cc3ccccc3)c3ccccc23)o1,activation,[1],-12.3% and 3.48%
same,Potency,[2],inactive
same,Potency,[10],16.6 µM (active)
same,Potency,[3],23.5 µM (active)
same,Potency,[4],5.9 µM (active)
same,Potency,[5],20.9 µM (active)
N#CC(=C(\N)Sc1ccccc1N)/C(C#N)=C(/N)Sc1ccccc1N,activation,[1],-29.9%
same,Potency,[6],inactive
CN1C2CCC1CC(OC(c1ccccc1)c1ccccc1)C2 (configuration not stated),activation,[1],-19.6%
same,Potency,[6],inactive
same,Potency,[13],inactive
CC(N)(Cc1ccc(O)c(O)c1)C(=O)O (configuration not stated),activation,[1],-16.9%
same,Potency,[6],inactive
Cc1[nH]c(=O)c(C#N)cc1-c1ccc2nccn2c1,activation,[1],-19.2% and 47.5% and 13.7%
same,Potency,[2],30.1 µM (active)
same,viability,[10],118%
same,Potency,[3],inactive
same,Potency,[7],inactive
same,Potency,[5],inactive
same,Potency,[11],inactive
same,Potency,[8],inactive
CC(C)(C)c1cc(/C=C(\C#N)C(N)=S)cc(C(C)(C)C)c1O,activation,[1],0.225%
same,Potency,[6],inactive
O=C1c2c(O)cc(O)cc2OC(c2ccc(O)c(O)c2)C1O (configuration not stated),activation,[1],31.8% and -16.9%
same,Potency,[2],inactive
same,Potency,[13],inactive
same,Potency,[3],23.5 µM (active)
same,Potency,[4],18.6 µM (active)
same,outcome,[5],inactive
Cc1cc(Cl)ccc1COc1ccnn1-c1cc(C(=O)O)ccn1,activation,[1],5.67%
same,Potency,[14],inactive
same,Potency,[18],inactive
same,Potency,[12],inactive
same,Potency,[15],inactive
same,Potency,[16],inactive
same,Potency,[9],inactive
OCCN1CCN(CCCN2c3ccccc3Sc3ccc(C(F)(F)F)cc32)CC1,activation,[1],21.2% and 6.21% and -4.78%
same,Potency,[6],inactive
same,Potency,[10],20.9 µM (active)
same,Potency,[3],18.6 µM (active)
same,Potency,[4],18.6 µM (active)
same,Potency,[7],18.6 µM (active)
same,Potency,[5],inactive
same,Potency,[11],29.5 µM (active)
OC[C@H]1O[C@@H](n2cnc3c2NC=NC[C@H]3O)C[C@@H]1O,activation,[1],-7.16%
same,Potency,[14],inactive
same,Potency,[18],inactive
same,Potency,[12],inactive
same,Potency,[15],inactive
same,Potency,[13],inactive
same,Potency,[16],inactive
same,Potency,[9],inactive
same,Potency,[17],inactive
same,viability,[10],108%
same,Potency,[3],inactive
same,Potency,[4],inactive
same,Potency,[7],inactive
same,Potency,[5],inactive
same,Potency,[11],inactive
same,Potency,[8],inactive
O=C(Nc1cc(C(F)(F)F)cc(C(F)(F)F)c1)c1cnc(Cl)nc1C(F)(F)F,Potency,[1],30.1 µM (active)
same,Potency,[14],inactive
same,Potency,[18],inactive
same,Potency,[12],inactive
same,Potency,[15],inactive
same,Potency,[13],inactive
same,Potency,[16],inactive
same,Potency,[9],inactive
same,Potency,[17],inactive
CCC(=O)c1cc(-c2ccc(Cl)cc2)n(-c2ccc(S(N)(=O)=O)cc2)c1C,activation,[1],0.955%
same,Potency,[14],inactive
same,Potency,[18],inactive
same,Potency,[12],inactive
same,Potency,[15],inactive
same,Potency,[13],inactive
same,Potency,[9],inactive
same,Potency,[17],inactive
CC(C)(Oc1ccc(C2CC2(Cl)Cl)cc1)C(=O)O (configuration not stated),activation,[1],-8.47% and 20.1% and -16.4%
same,Potency,[6],inactive
same,Potency,[13],inactive
same,viability,[10],114%
same,Potency,[4],inactive
same,Potency,[7],inactive
same,Potency,[5],inactive
same,Potency,[8],inactive
CC(C)NCC(O)COc1ccc(CCOCC2CC2)cc1 (configuration not stated),activation,[1],-6.83% and 29.3% and -23.2%
same,Potency,[6],inactive
same,Potency,[13],inactive
same,viability,[10],115%
same,Potency,[3],inactive
same,Potency,[4],inactive
same,Potency,[7],inactive
same,Potency,[5],inactive
same,Potency,[11],inactive
same,Potency,[8],inactive
Cc1cn(C[C@H](N)C(=O)O)c(=O)n(Cc2ccsc2C(=O)O)c1=O,activation,[1],15.3%
same,Potency,[14],inactive
same,Potency,[18],inactive
same,Potency,[12],inactive
same,Potency,[15],inactive
same,Potency,[13],12.6 µM (active)
same,Potency,[9],inactive
same,Potency,[17],inactive
